Screening data: PubChem, National Center for Advancing Translational Sciences (NCATS)
Pf Dd2 growth = blocks in vitro growth of P. falciparum Dd2; P. falciparum Dd2 growth, SYBR Green, 72 h; AID 1347417; 120,000 tested, 4.3% active; Potency, µM (top dose mostly 28.9 µM), inactives show at the top dose activity, negative = inhibition, usual class: inhibitors; active = well fitted inhibition curve with a large enough effect;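 note: plate controls were DMSO vehicle for no effect and reference drug for full effect; nearly all actives have a fitted effect of over 65% in size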
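Readout: SYBR Green fluorescence, 485 nm excitation, 535 nm emission, after ~16 h lysis at 37C. Before that, Dd2-infected red cells (2.5% hematocrit) grew 72 h with compound, 29 uM top final concentration.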
Starred values were filed as active, the others as inactive; i = inactive; [ ] = dose if it differs, or a comment. Not all results are given here. Potency is the fitted concentration of half-maximal effect.

SMILES	Pf Dd2 growth
COc1cccc(NC(=O)[C@@H]2C[C@H](c3ccc(F)cc3)N(Cc3csc(C)n3)C2)c1	-4.0%[44.1 µM]
Cc1nc2ccc(Cl)cn2c1C(=O)N1CCC2(CCCN(C)C2=O)C1 (stereo not drawn)	-4.6%
O=C(O)C1CCc2nnc(C3CCN(C(=O)Cc4ccccc4)CC3)n21 (stereo not drawn)	24.5%
CCOc1ccc(C(=O)Nc2ccc3nc(N(CC)CC)cc(C)c3c2)cc1	-7.6%
Cn1nccc1C(=O)N1CCC2(CC1)OCCN(Cc1ccccc1F)C2=O	-8.4%[44.1 µM]
